# In all, about 48,000 compounds went through this assay and about 13,000 (27%) showed an effect of 50% or more. The list shows a part of the results.
# Test system: Wolbachia pipientis
# Assay: Anti-Wolbachia Cell-Based Screen
# Type: functional
# Design: scale not given: in the data most compounds retested in dose-response had high values
# Settings: 5 µM
row,Compound,Percent Effect [%]
1,Cc1ccc(N2CCC(NC(C)c3ccc(C)o3)CC2)nc1 (stereo unspecified),5.031
2,Cc1cc(N(C)C)cc(C2CCN(S(=O)(=O)c3cccs3)C2)n1 (stereo unspecified),93.47
3,N#CCCN(CC1CCOC1)Cn1ccc(-c2ccccc2)n1 (stereo unspecified),-2.845
4,COCCN1C(=O)CC[C@]12CC[C@@H](NCc1ccc(OC)cc1)CC2,-14.96
5,Cl.c1ccc(CNc2cc(C3CCCNC3)ccn2)nc1 (stereo unspecified),70.58
6,Cc1cccc(-c2nc(CNC3CCc4nc(C)nn4C3)no2)c1 (stereo unspecified),111
7,CCn1cnnc1CNC(=O)N1CCN(c2nccs2)CC1,84.21
8,CN(C)C(=O)C1(C)CN(Cc2cn(C)c3ccccc23)CCO1 (stereo unspecified),120.9
9,Cc1nc(C2CCCN2CC(=O)N2CCCc3ccccc32)no1 (stereo unspecified),-7.265
10,COC(=O)c1sccc1S(=O)(=O)NCCc1ccoc1,-8.727
11,CCCN(C(=O)c1ccc(-n2ccnn2)cc1)c1cccnc1,-3.595
12,Cc1cc(C)n2ncc(CN3CCC(Cn4cc(CO)nn4)CC3)c2n1,8.529
13,COc1cccc2c1N(C(=O)c1ccc(C)nc1)CCC2,2.178
14,Cc1cc(NCCO)nc(N2CCN(C)CC2)c1C#N,2.525
15,C[C@@H]1CN(Cc2cc(C3CCCCC3)no2)CC[C@@]1(O)C1CC1,9.24
16,CCCc1n[nH]c(C2CN(C(=O)c3ccc(C)[nH]c3=O)CCO2)n1 (stereo unspecified),101.9
17,CC(C)Cc1cn(C2CCN(C(C)CC3CC3)CC2)nn1 (stereo unspecified),4.944
18,CCOCCOc1ccccc1C(=O)N1C[C@H](C2CC2)[C@@H](N)C1,-0.9919
19,CN(C(=O)c1ccc(C2CCCO2)s1)C1CCS(=O)(=O)CC1 (stereo unspecified),4.966
20,COCC(=O)N1CCN(C)C(=O)C(Cc2ccc(-c3cccs3)cc2)C1 (stereo unspecified),126.7
21,COCC(=O)N1CCCC1c1cccc(Cc2ccccc2F)n1 (stereo unspecified),111
22,CC(=O)NCc1nn(C)c2c1CN(Cc1ccsc1)C2.O=C(O)C(F)(F)F,-1.224

row,Compound,Percent Effect [%]
1,C[C@@H]1CN(CCCOc2ccc(F)cc2)CC[C@@]1(O)C1CCOCC1,97.34
2,Cc1ccc(N2CCCC(N3CCC(N(C)C)CC3)C2=O)cc1 (stereo unspecified),3.726
3,O=C(NCCCC(=O)N1Cc2ccccc2C1)NCc1nccs1,-8.527
4,Cc1cn(Cc2ccc(F)cc2)nc1N,105.5
5,Cc1occc1C(=O)N1CCO[C@H]2[C@H](OCc3cccnc3)CC[C@@H]21.O=C(O)C(F)(F)F,4.513
6,CCNc1ncc(C(=O)NCc2csc(C)n2)cn1,-20.21
7,Cc1ccc(C(=O)NC2CCCN(S(C)(=O)=O)C2)c(=O)[nH]1 (stereo unspecified),107.3
8,C[C@@H]1CN(C(=O)c2c[nH]c(=O)c(Cl)c2)CC[C@@]1(O)C1CCOCC1,3.711
9,Cc1cc(F)c(S(=O)(=O)NCCCN2CCC(O)CC2)cc1F,7.324
10,COCc1ccc(C(=O)N2CCCN(Cc3ccc(F)cc3)CC2)s1,2.247
11,COc1c(C2CCCN2C(=O)c2cnn(C)c2C2CC2)c(C)nn1C (stereo unspecified),-4.592
12,CC(C)C1CN(C(=O)c2cccs2)CCS1 (stereo unspecified),-18.38
13,COCc1ncn2c1CN(C(=O)Nc1ccccc1)CC2,105.1
14,CCC(C)CNc1ccc2oc(COC)nc2c1 (stereo unspecified),-9.605
15,CSCCCn1ccnc1-c1cccc(C#N)c1,-12.84
16,N#Cc1cccnc1NCCNC(=O)N1CCCC(N2CCCC2)C1 (stereo unspecified),15.17
17,CN(c1ccc(CNc2c(Cl)cccc2C#N)cc1)S(C)(=O)=O,0.1811
18,Cc1nn(C)c(C)c1C1CCCN1Cc1noc(C2CC2)n1 (stereo unspecified),0.5745
19,Cc1ncc2c(n1)CCN(C(=O)Cc1c(C)noc1C)C2,-7.344
20,CN(C)c1cc(CNc2cncc(-n3cccn3)n2)ccn1,94.25
21,CCCn1ncc(-c2nc3c(cnn3CC)[nH]2)c1C,-25.23
22,Cc1ccc(S(=O)(=O)N2CCN(CCCn3ccnc3)CC2)cc1,-7.959

row,Compound,Percent Effect [%]
1,CCS(=O)(=O)N1C[C@@H]2CN(Cc3cnn(C)c3)CCO[C@@H]2C1.O=C(O)C(F)(F)F,4.441
2,CCN(C)c1ncnc2c1CCN(C(=O)c1cccn1C)CC2,-8.14
3,CN1C(Cn2cccn2)C[C@@H]2CN(Cc3cnn(C)c3)CC[C@@H]21 (stereo partly specified),88.14
4,Cc1c(C(C)NC(=O)Nc2ccc(F)c(F)c2)cnn1C (stereo unspecified),0.41
5,Cc1ccc(F)cc1-n1c(COC(C)C)n[nH]c1=O,6.19
6,CCCN(Cc1ccc(C#N)cc1)Cc1nnsc1Cl,8.987
7,Cc1ccc(C(=O)N2CCOCC2)cc1NCc1ccsc1,-10.53
8,O=C(CC1CC1)N1CCC2(CC1)CN(Cc1cccnc1)C(=O)CO2.O=C(O)C(F)(F)F,85.91
9,CC(C)=Cc1c(-c2ccccc2)ncn1CCN(C)S(C)(=O)=O,-6.043
10,CC1CCN(CC(O)Cn2cnc3ccc(Cl)cc3c2=O)CC1 (stereo unspecified),-0.72
11,CNC(=O)[C@@H](c1ccccc1)N1CCC[C@H]1C(=O)NCc1ccccn1.Cl.Cl,-0.04544
12,Cc1ccccc1-c1cc(CC2(C(=O)O)CCOCC2)on1,97.16
13,CC(C)(C)C(=O)NCCC1CN(Cc2ccccc2F)CCO1 (stereo unspecified),-7.627
14,Cc1nc(CN2CCCC(Nc3ncnc4ccccc34)C2)no1 (stereo unspecified),-16.22
15,O=C(NCCNc1ncccn1)NCCc1c(F)cccc1F,4.613
16,Cc1ccc(CN2CCN(C(=O)C3CCC3)[C@@H]3CS(=O)(=O)C[C@@H]32)cc1C,4.312
17,CCSc1ncc(CN2CCN(c3nc(C)ncc3C)CC2)cn1,0.05242
18,CC(C)c1cc(C(=O)NCc2nc(-c3ccc(F)cc3)n[nH]2)n[nH]1,8.194
19,Cc1noc(C)c1C(=O)NCC1CCCCN1Cc1ccccc1 (stereo unspecified),1.84
20,CC1CCc2nc(O)c(C(=O)NCCc3cccs3)cc2C1 (stereo unspecified),-7.543
21,CCNC(=O)Cc1ccc(NC(=O)NC(CC)CC)cc1,3.76
22,CN(C)C(=O)Cc1ccc(-c2cccc3c2CCNC3)cc1,105

row,Compound,Percent Effect [%]
1,CC(=O)NCC(=O)N1CCOC(c2cccc(N)n2)C1 (stereo unspecified),128.4
2,Cc1ccc(CN2CCNC(C(=O)NC3CC3)C2)cc1C (stereo unspecified),34.83
3,CCSCCN1CCCN(S(C)(=O)=O)CC1,101
4,CCCc1ccc(CN2CCN(C(=O)NCC)[C@H]3CS(=O)(=O)C[C@H]32)o1,-11.9
5,COc1cccc(CN2CCC3(CC2)CCN(c2ncccn2)C3)c1.O=C(O)C(F)(F)F.O=C(O)C(F)(F)F,13.94
6,COc1cccc(S(=O)(=O)NC(=O)CC2CCCC2)c1,9.946
7,O=C(c1scc2c1OCCO2)N1CCOC(Cc2ccc(F)cc2)C1 (stereo unspecified),-34.62
8,COCCN(Cc1ccco1)Cc1nc(-c2ccccc2)no1,2.564
9,CN(C)CC1CN(Cc2coc(-c3cccs3)n2)CCO1 (stereo unspecified),-7.744
10,O=C(NCCO)Nc1c(F)cccc1Oc1ccccc1,2.837
11,O=C(NCC(O)COc1ccccc1)C1(c2ccc(F)cc2)CC1 (stereo unspecified),-6.241
12,COC(=O)c1ccc(Cl)c(S(=O)(=O)Nc2ccc(F)c(C(N)=O)c2)c1,-0.6488
13,Cc1nc(NC2CCCC2)cc(C2CCN2C(=O)c2ccccn2)n1 (stereo unspecified),140.6
14,O=C(NCCO)Nc1ccc(Br)c(F)c1,-6.574
15,CNC(=O)NCCc1csc2ccccc12,-2.127
16,O=C(NCC1CC1)C1CCC2(CCN(C(=O)c3cccnc3)CC2)O1.O=C(O)C(F)(F)F (stereo unspecified),93.2
17,CC(C)N(C)C(=O)c1ccc(Cl)c(NC(=O)COCC2CC2)c1,-4.037
18,O=C(O)C(F)(F)F.O=C(c1ccco1)N1C[C@@H]2CN(c3ccccn3)C[C@@H]2C1,-23.25
19,COCCN1C[C@@H]2CCCO[C@@H]2[C@H](NC(=O)c2cnccn2)C1.O=C(O)C(F)(F)F,-16.42
20,Nc1nccc(N2CCCC(CO)(CCOc3ccccc3)C2)n1 (stereo unspecified),-20.36
21,O=C(NCCC1=CCCCC1)NCc1nnc2n1CCC2,7.36
22,O=C(CCCOc1ccc(F)cc1)N1CCCC(n2cccn2)C1 (stereo unspecified),-3.272

row,Compound,Percent Effect [%]
1,O=C(CN1CCCC(CO)C1)NCCOc1cccc(Cl)c1 (stereo unspecified),0.8563
2,O=C(CN1CCCCC1)NCc1cccnc1-n1cnc2ccccc21,-3.687
3,CN1CC(=O)N(c2cnn(C)c2)CC12CCN(Cc1ccccc1)C2.O=C(O)C(F)(F)F.O=C(O)C(F)(F)F (stereo unspecified),-7.753
4,Cl.Cn1cc(CNC2CCC(O)CC2)c(-c2cc3ccccc3o2)n1 (stereo unspecified),4.474
5,O=C(NCc1ccccc1F)N1CCCCC1C1OCCO1 (stereo unspecified),112.3
6,Cc1ncsc1CN1CC[C@H]2OCC[C@@]2(C(=O)N2CCOCC2)C1.O=C(O)C(F)(F)F,1.512
7,COCC(=O)Nc1ccnc(OCCN(C)C)c1,5.238
8,Cc1ccc(CN2CCc3ncnc(-c4ccoc4)c3CC2)o1.O=C(O)C(F)(F)F,105.9
9,CC(C1CCN(Cc2c(Cl)cncc2Cl)CC1)N1CCOCC1 (stereo unspecified),1.146
10,COc1ccc(S(=O)(=O)NC(=O)c2ccccc2F)cc1OC,-11
11,CC(C)C(NC(=O)NCCNc1ncccn1)c1cccs1 (stereo unspecified),99.08
12,CN1CCCc2cc(NC(=O)N3CCOC(C(N)=O)C3)ccc21 (stereo unspecified),-7.642
13,Cc1cccc(OCCCNC(=O)Cn2ccc(C)cc2=O)c1,90.13
14,O=C(C1CC1)N1CCN2C[C@@H](CO)[C@H](c3ccccc3)[C@H]2C1,89.49
15,Cc1cc(C(=O)N2C[C@H]3CCC[C@@]3(CO)C2)c2ccc(F)cc2n1,-33.96
16,CNC(=O)CS(=O)(=O)C1CCN(S(=O)(=O)C2CC2)CC1,-8.784
17,CN(CCC(O)c1ccccc1)c1cc(N2CCOCC2)ncn1 (stereo unspecified),3.711
18,Cc1cc(C)n(CC2CCCN2CC(=O)Nc2nnc(C)s2)n1 (stereo unspecified),-4.484
